Assay outcomes as filed in PubChem BioAssay.
Shown are actives, neighbours in structure and some others; about 4.7% of the full set was active somewhere.
SKKanGAS inh: blocks kanamycin growth of S. pyogenes SKKanGAS strain | BacTiter-Glo, 6 h | inhibition, % at 7.5 µM | 300,000 tested, 1.3% active;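 active means mean replicate score, as percent of positive control median, at least 50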;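 further: strain carries kanamycin resistance gene driven by streptokinase promoter and grows in 40 µg/ml kanamycin; loss of luminescence reflects streptokinase promoter inhibition or plain growth inhibition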
TIM10 inh: inhibits growth of TIM10 yeast strain; S. cerevisiae TIM10 strain growth, BacTiter-Glo luminescence, 24 h; inhibition, % at 10 µM; 330,000 tested, 1.4% active;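 active means inhibition of 40% or more at the single tested concentration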;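 further: wild-type TIM10 isogenic control strain grown at permissive 25 °C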
EBI2 block: EBI2 (human) antagonism. AID 651636. 360,000 tested, 0.81% active. P32249. EBI2 beta-arrestin recruitment, luminescence, 7a,25-OHC stimulated. inhibition, % at 5 µM; in the data active means inhibition above about 38%;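 further: enzyme fragment complementation signal reports receptor beta-arrestin coupling in cells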
Target sequence (P32249 whole entry, looked up, the tested form may be a part): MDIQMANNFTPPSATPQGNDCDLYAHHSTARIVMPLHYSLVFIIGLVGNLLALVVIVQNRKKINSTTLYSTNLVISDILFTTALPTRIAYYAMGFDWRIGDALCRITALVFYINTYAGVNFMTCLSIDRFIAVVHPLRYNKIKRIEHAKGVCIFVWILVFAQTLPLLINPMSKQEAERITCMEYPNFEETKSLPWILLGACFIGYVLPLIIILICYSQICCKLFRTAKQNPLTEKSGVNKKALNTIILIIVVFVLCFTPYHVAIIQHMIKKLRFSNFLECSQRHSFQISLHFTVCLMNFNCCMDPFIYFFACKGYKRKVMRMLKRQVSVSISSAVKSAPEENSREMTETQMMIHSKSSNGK
tim10-1 inh: growth inhibitors of tim10-1 mutant yeast. S. cerevisiae tim10-1 ts strain growth, BacTiter-Glo, 24 h. 330,000 tested, 2.2% active. inhibition, % at 20 µM. AID 463190;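 active means inhibition of at least 40%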;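 further: mutant grown at 25 °C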
PfHsp90 yeast 2: inhibits growth of yeast expressing Plasmodium falciparum Hsp90 | 310,000 tested, 0.32% active | AID 504621 | inhibition, % at 9.4 µM | S. cerevisiae expressing PfHsp90, BacTiter-Glo ATP, 48 h; yeast lacking PDR1 and PDR3 efflux regulators;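 active means every replicate shows inhibition above about 80%, whatever the replicate mean, limit read from the data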
tim23-1 inh: inhibits growth of tim23-1 mutant yeast | S. cerevisiae tim23-1 growth, BacTiter-Glo luminescence, 24 h | inhibition, % at 20 µM | 330,000 tested, 1.3% active;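 active means growth inhibition of the mutant yeast at or above 50%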;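 further: temperature-sensitive mutant grown at 25 °C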
tim10-1 conf: confirmation of tim10-1 mutant yeast growth inhibitors; inhibition, % at 20 µM; AID 463213; shares compounds with tim10-1 inh; 7,400 tested, 56% active; S. cerevisiae tim10-1 ts strain growth, BacTiter-Glo, 24 h;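 active means inhibition of yeast growth at or above a set limit in either of two repeat tests at 20 µM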;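 further: tim10-1 mutant grown at permissive 25 °C to find synthetic lethal compounds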
Hits are given with their value; 0 = inactive; - = not tested or not shown.

SMILES	SKKanGAS inh	TIM10 inh	EBI2 block	tim10-1 inh	PfHsp90 yeast 2	tim23-1 inh	tim10-1 conf
S=c1nc(Cc2ccccc2)[nH]c2ccccc12	0	0	0	43	0	0	0
CS(=O)(=O)c1ccc(-c2csc(C(O)(c3ccccc3)C(F)(F)F)n2)cc1 (centres undefined)	-	-	0	-	-	-	-
COc1ccc(/C=N/c2c(-c3ccc(OC)cc3)nc3n2CCS3)cc1	0	0	0	40	0	0	0
FC(F)(F)c1ccc(N2CCN(c3cc(-c4ccccc4)nc4ncnn34)CC2)nc1	0	0	0	45	0	0	0
CC(C)Cn1c(=O)c2c(nc3n2CC(C)CN3Cc2ccccc2)n(C)c1=O (centres undefined)	0	0	0	40	0	0	0
CC(C)c1ccc(/C=C/C(=O)N2CCCCCC2)cc1	0	0	0	43	0	0	0
O=C(c1ccccc1)c1c2c(cc3sc4ccccc4[n+]13)-c1cccc3cccc-2c13	-	-	0	-	0	-	-
O=C(NC(=S)NNC(=O)c1ccco1)c1ccc(F)cc1	0	0	0	0	0	0	-
Cn1c(SCC(=O)N2CCOCC2)nc2c(c1=O)SCC2	0	0	0	0	0	0	-
CCN(CC)C(=S)SCC(=O)Nc1nc(-c2ccccc2)c(-c2ccccc2)o1	83	0	0	41	0	0	0
Cc1nn(-c2ccc(F)cc2F)c2c1-c1nc(N3CCCC3)ncc1CC2	0	0	0	45	0	0	0
CCOC(=O)N1C(=O)[C@@](c2ccc(Cl)cc2)(C(C)C)N1C(=O)OCC	0	0	0	44.0	0	0	45.0
O=C(Nc1cccnc1)c1cn(-c2ccccc2)nc1-c1cccs1	0	0	0	43	0	0	43
COc1ccc(CN(C2CCCC2)S(=O)(=O)c2ccc(-n3cnnn3)cc2)cc1	0	0	0	40	0	0	35
CCOC(=O)c1c(C2COc3ccccc3O2)csc1NC(=O)c1ccccc1 (centres undefined)	0	0	0	0	0	0	-
CC(C)OCCCn1c(=O)c2ccccc2n2c(CCC(=O)NC3CCN(Cc4ccccc4)CC3)nnc12	0	0	0	0	0	0	-
S=C(NCc1ccc(Cl)cc1Cl)NC1CCCCC1	0	0	0	42	0	0	0
Cc1sc(C(C2C(=O)CC(C)(C)CC2=O)C2C(=O)CC(C)(C)CC2=O)cc1[N+](=O)[O-]	0	0	0	44	0	0	41
CCOC(=O)C1CCN(c2ncnc3c2cnn3C)CC1	0	0	0	0	0	0	-
O=C(NCc1nnnn1-c1ccc(F)cc1)c1ccc([N+](=O)[O-])o1	0	0	0	0	-	0	-
O=C(NC(CC(=O)N1CCCC(C(F)(F)F)C1)c1ccccc1)c1ccccc1Cl (centres undefined)	0	0	0	0	0	0	-
Cc1ncc(CO)c(/C=N/NC(=O)c2cc3c(s2)CCCC3)c1O	0	0	0	0	0	0	-
O=C(COc1ccccc1[N+](=O)[O-])N/N=C/c1cccs1	0	0	0	0	0	0	-
COc1ccc(OC)c(S(=O)(=O)N2C(C)CCCC2C)c1 (centres undefined)	0	0	0	42	0	0	0
Cc1cccc(C)c1NC(=O)c1cc(S(=O)(=O)N2CCC3(CC2)OCCO3)ccc1F	-	-	0	-	-	-	-
SMILES	SKKanGAS inh	TIM10 inh	EBI2 block	tim10-1 inh	PfHsp90 yeast 2	tim23-1 inh	tim10-1 conf
CCOC(=O)C1=C(C(F)(F)F)Nc2ncnn2C1c1ccc(OC)c(OC)c1OC (centres undefined)	0	0	0	0	0	0	-
O=C(NCc1ccncc1)[C@@H]1CCCN1C(=O)[C@@H]1CCCN1C(=O)c1cccc2ccccc12	-	-	0	-	-	-	-
COc1ccc2cc3cc(C(=O)Nc4ccc5c(c4)OCO5)oc3nc2c1	0	0	0	0	0	0	-
CCCOC(=O)c1ccc(Oc2c(-c3ccc(O)cc3O)n[nH]c2C)cc1	55.3	0	0	55.3	0	0	0
CCC(CC)=NNc1ccc(S(N)(=O)=O)cc1[N+](=O)[O-]	0	0	0	0	0	0	-
CN(C)CCN(C(=O)/C=C/c1cccs1)c1nc2ccc(F)cc2s1	0	0	0	44	0	0	35
CCCOC(=O)c1ccc(NC(=O)c2c(Cl)ccc(Cl)c2OC)cc1	0	0	0	48	0	0	32
C[C@H]1CN=C(N(C)C)N1CC1CCC(C(C)(C)C)CC1 (some centres undefined)	-	0	0	0	0	0	-
CC(C)c1ccc(S(=O)(=O)/N=C2/C=CC(=O)c3ccccc32)cc1	-	0	-	43	-	0	0
CCOC(=O)c1cc(-c2ccncc2)nc2c1c(C)nn2-c1ccccn1	0	0	0	45	0	0	34
COc1ccc2cc3cc(C(=O)N4CCCCCC4)oc3nc2c1	0	0	0	0	0	0	-
Fc1ccc(-c2nc3nc4ccccc4nc3n2Cc2ccco2)cc1	0	0	0	43	0	0	33
Cc1cccc(CS(=O)(=O)c2ncc(Cl)c(C(=O)NCc3ccccc3)n2)c1	0	0	0	44	0	0	0
Oc1c(Cl)cc(Cl)c2c1NCCC2	69	0	0	50	0	0	0
CC(C)(C)Nc1nc(SCC(=O)Nc2ccccc2)nc(N2CCOCC2)n1	0	0	0	46.2	0	0	0
CCc1ccc(OCC(=O)Nc2ccc(S(=O)(=O)N3CCCC3)cc2)c(Br)c1	0	0	0	0	0	0	-
O=C(CCc1ccccc1)C(=O)N1CCCC(C(=O)c2cccc(Cl)c2)C1 (centres undefined)	0	0	0	40	0	0	0
O=C(Nc1cccc(-c2cccc(F)c2)c1)C1CCN(C2CCOCC2)CC1	0	0	0	43	0	0	0
O=C(Nc1sc2c(c1C(=O)c1ccc(Cl)cc1)CCCC2)c1cccnc1	0	0	0	40.8	-	0	0
Cc1ccc(-n2c(C)cc(/C=C3\SC(=O)NC3=O)c2C)cc1	0	0	0	0	0	0	-
O=C(c1csc2c1CCCC2)N1CCN(c2ccc(F)cc2)CC1	0	0	0	43	-	0	0
COc1ccc(O)c(/C=N/NC(=S)NCCc2ccccc2)c1	0	0	0	0	0	0	-
O=[N+]([O-])c1cc(CN2CCN(c3cccc(C(F)(F)F)c3)CC2)c2cccnc2c1O	95	0	-	48	99	0	0
COc1ccc(C(=O)/C(=C/O)N=Nc2ccc(F)cc2)cc1	0	0	0	45	0	0	0
CCS(=O)(=O)c1ncc(CO)n1CCc1ccccc1	0	0	0	0	0	0	-
